# In the supplement of paper PMC4466140:
# B1: unnamed (peptide)
# chain: VFQFQMPTTPISTKM
# B2: unnamed (peptide)
# chain: STPQTMRQAPKRPDA
# Molecular target: AgAbp1
# Assay: SPOT peptide array binding signal intensity (averaged, normalized) (arbitrary units (background-subtracted, floor 0; scale differs between SH3 domains)); higher = stronger binding of the SH3 domain to the peptide
# In short: (§1)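 GST-SH3 fusions from four yeast species, purified on glutathione Sepharose, were incubated at 10 μg/ml overnight at 4°C on membranes of synthetic 15-mer peptides in which cysteines were replaced with serines. Binding signal is the normalized, background-subtracted spot intensity averaged over replicates, in domain-specific arbitrary units.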
row,Binder,SPOT peptide array binding signal intensity
1,B1,≤ 0
2,B2,≤ 0

# Molecular target: AgBbc1
# Assay: as above
# In short: as §1
row,Binder,SPOT peptide array binding signal intensity
1,B1,10
2,B2,206

# Molecular target: AgBem1-D1
# Assay: as above
# In short: as §1
row,Binder,SPOT peptide array binding signal intensity
1,B1,132
2,B2,540

# Molecular target: AgBzz1-D1
# Assay: as above
# In short: as §1
row,Binder,SPOT peptide array binding signal intensity
1,B1,22.5
2,B2,10

# Molecular target: AgBzz1-D2
# Assay: as above
# In short: as §1
row,Binder,SPOT peptide array binding signal intensity
1,B1,9
2,B2,20

# Molecular target: AgCyk3
# Assay: as above
# In short: as §1
row,Binder,SPOT peptide array binding signal intensity
1,B1,1
2,B2,≤ 0

# Molecular target: AgFus1
# Assay: as above
# In short: as §1
row,Binder,SPOT peptide array binding signal intensity
1,B1,346
2,B2,34.5

# Molecular target: AgHof1
# Assay: as above
# In short: as §1
row,Binder,SPOT peptide array binding signal intensity
1,B1,5
2,B2,10.5

# Molecular target: AgHse1
# Assay: as above
# In short: as §1
row,Binder,SPOT peptide array binding signal intensity
1,B1,428
2,B2,122

# Molecular target: AgLsb1
# Assay: as above
# In short: as §1
row,Binder,SPOT peptide array binding signal intensity
1,B1,2
2,B2,6.5

# Molecular target: AgLsb4
# Assay: as above
# In short: as §1
row,Binder,SPOT peptide array binding signal intensity
1,B1,≤ 0
2,B2,≤ 0

# Molecular target: AgMyo5
# Assay: as above
# In short: as §1
row,Binder,SPOT peptide array binding signal intensity
1,B1,14.8
2,B2,6

# Molecular target: AgNbp2
# Assay: as above
# In short: as §1
row,Binder,SPOT peptide array binding signal intensity
1,B1,344
2,B2,1030

# Molecular target: AgRvs167
# Assay: as above
# In short: as §1
row,Binder,SPOT peptide array binding signal intensity
1,B1,1.33
2,B2,0.833

# Molecular target: AgSho1
# Assay: as above
# In short: as §1
row,Binder,SPOT peptide array binding signal intensity
1,B1,251
2,B2,25

# Molecular target: AgSla1-D1-D2
# Assay: as above
# In short: as §1
row,Binder,SPOT peptide array binding signal intensity
1,B1,1.5
2,B2,4

# Molecular target: AgSla1-D3
# Assay: as above
# In short: as §1
row,Binder,SPOT peptide array binding signal intensity
1,B1,3
2,B2,0.5

# Molecular target: CaAbp1-D1
# Assay: as above
# In short: as §1
row,Binder,SPOT peptide array binding signal intensity
1,B1,59
2,B2,≤ 0

# Molecular target: CaAbp1-D2
# Assay: as above
# In short: as §1
row,Binder,SPOT peptide array binding signal intensity
1,B1,116
2,B2,13

# Molecular target: CaBbc1
# Assay: as above
# In short: as §1
row,Binder,SPOT peptide array binding signal intensity
1,B1,34
2,B2,1170

# Molecular target: CaBem1-D1
# Assay: as above
# In short: as §1
row,Binder,SPOT peptide array binding signal intensity
1,B1,111
2,B2,174

# Molecular target: CaBzz1-D1
# Assay: as above
# In short: as §1
row,Binder,SPOT peptide array binding signal intensity
1,B1,152
2,B2,532

# Molecular target: CaBzz1-D2
# Assay: as above
# In short: as §1
row,Binder,SPOT peptide array binding signal intensity
1,B1,101
2,B2,105

# Molecular target: CaCyk3
# Assay: as above
# In short: as §1
row,Binder,SPOT peptide array binding signal intensity
1,B1,13
2,B2,29

# Molecular target: CaFus1
# Assay: as above
# In short: as §1
row,Binder,SPOT peptide array binding signal intensity
1,B1,820
2,B2,202

# Molecular target: CaHof1
# Assay: as above
# In short: as §1
row,Binder,SPOT peptide array binding signal intensity
1,B1,0.5
2,B2,≤ 0

# Molecular target: CaHse1
# Assay: as above
# In short: as §1
row,Binder,SPOT peptide array binding signal intensity
1,B1,303
2,B2,83

# Molecular target: CaLsb1
# Assay: as above
# In short: as §1
row,Binder,SPOT peptide array binding signal intensity
1,B1,2.5
2,B2,0.5

# Molecular target: CaLsb4
# Assay: as above
# In short: as §1
row,Binder,SPOT peptide array binding signal intensity
1,B1,407
2,B2,283

# Molecular target: CaMyo5
# Assay: as above
# In short: as §1
row,Binder,SPOT peptide array binding signal intensity
1,B1,92.8
2,B2,88

# Molecular target: CaNbp2
# Assay: as above
# In short: as §1
row,Binder,SPOT peptide array binding signal intensity
1,B2,653

# Molecular target: CaRvs167
# Assay: as above
# In short: as §1
row,Binder,SPOT peptide array binding signal intensity
1,B2,28.8

# Molecular target: CaRvs167-3
# Assay: as above
# In short: as §1
row,Binder,SPOT peptide array binding signal intensity
1,B2,1

# Molecular target: CaSho1
# Assay: as above
# In short: as §1
row,Binder,SPOT peptide array binding signal intensity
1,B2,100

# Molecular target: CaSla1-D1-D2
# Assay: as above
# In short: as §1
row,Binder,SPOT peptide array binding signal intensity
1,B2,198

# Molecular target: CaSla1-D3
# Assay: as above
# In short: as §1
row,Binder,SPOT peptide array binding signal intensity
1,B2,225

# Molecular target: ScAbp1
# Assay: as above
# In short: as §1
row,Binder,SPOT peptide array binding signal intensity
1,B2,2.5

# Molecular target: ScBbc1
# Assay: as above
# In short: as §1
row,Binder,SPOT peptide array binding signal intensity
1,B2,49.5

# Molecular target: ScBem1-D1
# Assay: as above
# In short: as §1
row,Binder,SPOT peptide array binding signal intensity
1,B2,8.5

# Molecular target: ScBzz1-D1
# Assay: as above
# In short: as §1
row,Binder,SPOT peptide array binding signal intensity
1,B2,3

# Molecular target: ScBzz1-D2
# Assay: as above
# In short: as §1
row,Binder,SPOT peptide array binding signal intensity
1,B2,26

# Molecular target: ScCyk3
# Assay: as above
# In short: as §1
row,Binder,SPOT peptide array binding signal intensity
1,B2,≤ 0

# Molecular target: ScFus1
# Assay: as above
# In short: as §1
row,Binder,SPOT peptide array binding signal intensity
1,B2,39

# Molecular target: ScHof1
# Assay: as above
# In short: as §1
row,Binder,SPOT peptide array binding signal intensity
1,B2,≤ 0

# Molecular target: ScHse1
# Assay: as above
# In short: as §1
row,Binder,SPOT peptide array binding signal intensity
1,B2,72

# Molecular target: ScLsb1
# Assay: as above
# In short: as §1
row,Binder,SPOT peptide array binding signal intensity
1,B2,5.5

# Molecular target: ScLsb2
# Assay: as above
# In short: as §1
row,Binder,SPOT peptide array binding signal intensity
1,B2,5

# Molecular target: ScLsb3
# Assay: as above
# In short: as §1
row,Binder,SPOT peptide array binding signal intensity
1,B2,300

# Molecular target: ScLsb4
# Assay: as above
# In short: as §1
row,Binder,SPOT peptide array binding signal intensity
1,B2,35

# Molecular target: ScMyo3
# Assay: as above
# In short: as §1
row,Binder,SPOT peptide array binding signal intensity
1,B2,196

# Molecular target: ScMyo5
# Assay: as above
# In short: as §1
row,Binder,SPOT peptide array binding signal intensity
1,B2,72.5

# Molecular target: ScNbp2
# Assay: as above
# In short: as §1
row,Binder,SPOT peptide array binding signal intensity
1,B2,2290

# Molecular target: ScPex13
# Assay: as above
# In short: as §1
row,Binder,SPOT peptide array binding signal intensity
1,B2,339

# Molecular target: ScRvs167
# Assay: as above
# In short: as §1
row,Binder,SPOT peptide array binding signal intensity
1,B2,39.7

# Molecular target: ScSho1
# Assay: as above
# In short: as §1
row,Binder,SPOT peptide array binding signal intensity
1,B2,171

# Molecular target: ScSla1-D1-D2
# Assay: as above
# In short: as §1
row,Binder,SPOT peptide array binding signal intensity
1,B2,736

# Molecular target: ScSla1-D3
# Assay: as above
# In short: as §1
row,Binder,SPOT peptide array binding signal intensity
1,B2,540

# Molecular target: SpAbp1-D1
# Assay: as above
# In short: as §1
row,Binder,SPOT peptide array binding signal intensity
1,B2,≤ 0

# Molecular target: SpBbc1
# Assay: as above
# In short: as §1
row,Binder,SPOT peptide array binding signal intensity
1,B2,5

# Molecular target: SpBzz1-D1
# Assay: as above
# In short: as §1
row,Binder,SPOT peptide array binding signal intensity
1,B2,116

# Molecular target: SpBzz1-D2
# Assay: as above
# In short: as §1
row,Binder,SPOT peptide array binding signal intensity
1,B2,11

# Molecular target: SpCyk3
# Assay: as above
# In short: as §1
row,Binder,SPOT peptide array binding signal intensity
1,B2,6

# Molecular target: SpHof1
# Assay: as above
# In short: as §1
row,Binder,SPOT peptide array binding signal intensity
1,B2,25

# Molecular target: SpHof1-2
# Assay: as above
# In short: as §1
row,Binder,SPOT peptide array binding signal intensity
1,B2,38.8

# Molecular target: SpHof1-3
# Assay: as above
# In short: as §1
row,Binder,SPOT peptide array binding signal intensity
1,B2,≤ 0

# Molecular target: SpHse1
# Assay: as above
# In short: as §1
row,Binder,SPOT peptide array binding signal intensity
1,B2,190

# Molecular target: SpLsb1
# Assay: as above
# In short: as §1
row,Binder,SPOT peptide array binding signal intensity
1,B2,≤ 0

# Molecular target: SpLsb4
# Assay: as above
# In short: as §1
row,Binder,SPOT peptide array binding signal intensity
1,B2,384

# Molecular target: SpMyo1
# Assay: as above
# In short: as §1
row,Binder,SPOT peptide array binding signal intensity
1,B2,325

# Molecular target: SpNbp2
# Assay: as above
# In short: as §1
row,Binder,SPOT peptide array binding signal intensity
1,B2,266

# Molecular target: SpPex13
# Assay: as above
# In short: as §1
row,Binder,SPOT peptide array binding signal intensity
1,B2,51

# Molecular target: SpRvs167
# Assay: as above
# In short: as §1
row,Binder,SPOT peptide array binding signal intensity
1,B2,25.8

# Molecular target: SpSla1-D1-D2
# Assay: as above
# In short: as §1
row,Binder,SPOT peptide array binding signal intensity
1,B2,1.5

# Molecular target: SpSla1-D3
# Assay: as above
# In short: as §1
row,Binder,SPOT peptide array binding signal intensity
1,B2,182
